# Screening data as filed in PubChem.
# Hits are enriched below; roughly 7.3% of the tested compounds scored in any of these assays.
# KinaseGlo FLuc: Counterscreen for Luciferase (Kinase-Glo TM) Inhibition; Luciferin 4-monooxygenase (Photuris pensylvanica), Q27757; Kinase-Glo luciferase, ATP luminescence, 8 min; Potency, µM (series often up to 38.3 µM), for the others: at the top dose activity change, negative = inhibition, hits mostly inhibitors; 200,000 tested, 0.28% active; AID 1379, 2008; also: % is scaled to controls: 0 for no effect and ±100 for the full control effect; nearly all actives have a fitted effect of over 60% in size
#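 Inhibition of Kinase-Glo luciferase light generation was assessed at 10 uM ATP in pH 7.2 imidazole buffer, with luminescence measured after eight minutes at ambient temperature.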
# Rab9 promoter act: qHTS Assay for Rab9 Promoter Activators; AID 485297, 2010; Potency, µM (series often up to 9.22 µM), for inactives: at the highest dose activation, negative = inhibition, usual class: activators; Huh7 Rab9 promoter-luciferase reporter, luminescence, 24 h; 320,000 tested, 2.8% active; also: % of control where 0% means no effect; nearly all actives have a fitted effect of over 60% in size
#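 Huh7 reporter line, Rab9 promoter upstream of luciferase. Compound exposure 24 h at 37 °C in reduced-serum medium with 10% FBS. Read-out: luminescence.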
# ELG1 genotoxic: qHTS screen for small molecules that induce genotoxicity in human embryonic kidney (HEK293T) cells expressing luciferase-tagged ELG1. HEK293T ELG1-luciferase reporter, luminescence, 16 h. Potency, µM (titrated, usually from 46 µM), inactives show top-dose activity change, positive = activation, hits mostly activators. 330,000 tested, 1.3% active. AID 504466, 2011; also: % of control where 0% means no effect; nearly all actives have a fitted effect of over 60% in size
#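 Reporter readout depends on ELG1 protein level, which increases with genetic stress. After 16 hr compound exposure at 37 °C, luciferase activity was quantified using ONE-Glo.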
# NPC1 prom act: qHTS Assay for NPC1 Promoter Activators. Huh7 NPC1 promoter luciferase reporter, 24 h. Potency, µM (series often up to 9.22 µM), without a hit: top-dose activation, actives largely listed as activators. 320,000 tested, 2.4% active. AID 485313, 2010; also: % of control where 0% means no effect; nearly all actives have a fitted effect of over 60% in size
#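 Huh7 reporter cells (NPC1 promoter driving luciferase) are dosed with compound for 24 h at 37 °C, 5% CO2; luciferase detection reagent is then added and luminescence measured after 10 min at ambient temperature.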
# SMN2 splice up: qHTS Assay for Enhancers of SMN2 Splice Variant Expression; HEK293 SMN2-luciferase splicing reporter, luminescence, 30-36 h; Potency, µM (titrated, usually from 46.1 µM), without a hit: at the top dose activity change, positive = activation, most hits filed as activators; 210,000 tested, 2.8% active; AID 1458, 2008; also: % of control where 0% means no effect; nearly all actives have a fitted effect of over 55% in size
#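 HEK293 cells carry an SMN2 minigene-luciferase reporter in which exon 7 inclusion puts luciferase in frame. Cells were seeded at 2000 cells/well, attached for 10-12 hours, then exposed to compounds for 30-36 hours at 37C before ONE-Glo luminescence.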
# FLuc modulator: qHTS profiling assay for firefly luciferase inhibitor/activator using purifed enzyme and Km concentrations of substrates (counterscreen for miR-21 project); purified FLuc, Km substrates, luminescence inhibition; AID 588342, 2011; Luciferin 4-monooxygenase (Photinus pyralis), P08659; 360,000 tested, 6.9% active; Potency, µM (titrated, usually from 57.5 µM), inactives show at the top dose activity change, negative = inhibition, hits mostly inhibitors;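 also: plate controls were vehicle for no effect and reference inhibitor for full effect; nearly all actives have a fitted effect of over 55% in size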
# Target sequence (P08659 whole entry, looked up): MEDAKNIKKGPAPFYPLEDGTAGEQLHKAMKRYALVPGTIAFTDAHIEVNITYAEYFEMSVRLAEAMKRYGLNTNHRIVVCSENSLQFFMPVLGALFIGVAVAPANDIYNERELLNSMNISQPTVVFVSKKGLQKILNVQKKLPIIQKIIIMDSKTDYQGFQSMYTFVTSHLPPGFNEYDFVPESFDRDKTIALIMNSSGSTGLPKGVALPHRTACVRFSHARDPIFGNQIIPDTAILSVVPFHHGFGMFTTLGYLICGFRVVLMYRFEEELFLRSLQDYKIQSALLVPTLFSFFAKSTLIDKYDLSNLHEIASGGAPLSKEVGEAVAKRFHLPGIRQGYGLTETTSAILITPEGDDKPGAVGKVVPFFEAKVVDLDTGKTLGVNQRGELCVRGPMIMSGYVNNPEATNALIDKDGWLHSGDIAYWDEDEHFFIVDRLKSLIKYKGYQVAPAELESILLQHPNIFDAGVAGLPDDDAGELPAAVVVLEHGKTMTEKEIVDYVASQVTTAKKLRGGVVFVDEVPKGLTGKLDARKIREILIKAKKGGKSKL
#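 Purified P. pyralis luciferase (10nM final) with 10uM D-luciferin and 10uM ATP (Km levels) in 50mM Tris acetate pH 7.5, 10mM Mg acetate, 0.01% Tween-20, 0.05% BSA; qHTS 6-point titration, ~60 µM downward; luminescence read.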
# Active calls of the source: *; ? = inconclusive; . = no result shown; [ ] = remark or other dose. Calls follow the shape of the dose curve; as a rule, active = well fitted curve in the direction sought with a large enough effect; inconclusive = small, poorly fitted or top-dose-only effect, or another doubt; inactive = no such curve, though single readings can be large; an effect the other way counts as inactive or inconclusive. Potency is read from the fitted curve at half-maximal effect.
SMILES,KinaseGlo FLuc,Rab9 promoter act,ELG1 genotoxic,NPC1 prom act,SMN2 splice up,FLuc modulator
COc1cc(C2Nc3ccccc3C(=O)N2c2ccc(Cl)cc2)c(Cl)cc1OCC(=O)O (centres undefined),1%,2.5µM*,?,3.2µM*,13µM*,?
CCOC(=O)c1c(-c2ccc(OC)cc2)csc1NC(=O)CCN1C(=O)c2ccccc2C1=O,-4%,0%,-3%,-4%,-19%,-5%
COCCn1c(SCc2nc3ccccc3c(=O)[nH]2)nnc1-c1ccncc1,7%,0%,0%,2%,-5%,-1%
CCc1ccc(CNC(=O)c2ccc3c(c2)c(C)c(C)n3Cc2ccccc2)cc1,.,.,.,.,.,-7%
O=C(Nc1ccc(Cl)cc1)c1cc2c(Cl)nc3ccccc3c2s1,.,.,.,.,-2%,-3%
Cc1ccccc1Nc1nc(-c2sc(NC(=O)c3cccc(Cl)c3)nc2C)cs1,-7%,0%,0%,-1%,-18%,?
O=C(NCCN1CCOCC1)c1cc(-c2cccs2)on1,1%,?,?,13%,-2%,-15%
CCn1ccc(C(=O)Nc2ccccc2Cl)n1,-12%,1.6µM*,8.2µM*,2µM*,.,11µM*
CCn1cc(Cl)c(C(=O)Nc2cc(C(=O)OC)cc(C(=O)OC)c2)n1,-1%,5%,1%,0%,-9%,1%
CC(=O)NNC(=O)c1sc(=S)n2c1[nH]c(=O)c1sccc12,4%,-4%,-1%,-4%,4%,19µM*
COc1cccc2cc(-c3csc(NC(=O)CCC(=O)NCCCN4CCC(C)CC4)n3)c(=O)oc12,.,0.71µM*,?,1.4µM*,.,9.5µM*
Cc1cc(/C=C2\C(=N)N3N=CSC3=NC2=O)c(C)n1Cc1ccccc1,.,?,?,?,.,1.3µM*
Cc1csc(NC(=O)c2cc3c(s2)CCC3)n1,?,?,?,0.63µM*,0.79µM*,0.85µM*
C[C@@H]1CC[C@H](O)/C=C/C(=O)O[C@H](C)CC[C@H](O)/C=C/C(=O)O1,.,-5%,-8%,-5%,.,0%
O=C(NCc1ccccn1)C(=O)N/N=C/c1ccc2c(c1)OCO2,-3%,10%,5%,-2%,.,17µM*
COC(=O)COc1ccc2c(-c3ccc(OC)cc3)cc(=O)oc2c1,-3%,-3%,1%,-1%,-10%,?
O=C(CSc1nnc(NC(=O)c2ccco2)s1)Nc1ccc(F)cc1,1%,19%,4%,11%,26%,15µM*
Cc1cccc(-c2nc(CN3CCCC(C(=O)NCCc4ccc(Cl)cc4)C3)c(C)o2)c1 (centres undefined),.,.,.,.,-65%,?
Cc1ccc(C(=O)Nc2onc3c2CCCC3)cc1,.,.,.,.,2.5µM*,0.3µM*
CN(Cc1ccccc1)c1nc(N)c([N+](=O)[O-])c(Nc2cccc(F)c2)n1,0%,-1%,4%,-11%,-12%,-1%
N#Cc1ccccc1CSc1ccc(-c2nc3ccccc3[nH]2)cn1,-24%,21%,?,21%,-58%,19µM*
COc1ccc(-c2csc(-c3cc4ccccc4oc3=N)n2)cc1,2%,0%,0%,1%,5%,5.4µM*
O=[N+]([O-])c1cccc(/C=N\NC2=CS(=O)(=O)C=C2)c1,-3%[7.66 µM],.,.,.,2%[9.22 µM],.
O=C(N/N=C/c1ccc(OCc2ccccc2)cc1)c1ccco1,.,2.8µM*,19%,?,.,?
COc1ccc(O)c(-c2cc(-c3cccc(Br)c3)n[nH]2)c1,-5%,?,21µM*,?,28%,19µM*
SMILES,KinaseGlo FLuc,Rab9 promoter act,ELG1 genotoxic,NPC1 prom act,SMN2 splice up,FLuc modulator
CSc1ccccc1C(=O)N1CCC(CCC(=O)NC2CC2)CC1,.,2%,0%,-2%,.,1%
CC(C)CNS(=O)(=O)c1cc(C(=O)O)c(Cl)cc1Cl,.,-2%,2%,-4%,.,-1%
COc1ccc(NC(=O)c2ccccc2NC(=O)c2ccco2)cc1,.,-1%,7%,-7%,.,-11%
Cc1cccc(-n2c(C)cc(/C=N/NC(=O)c3cccc([N+](=O)[O-])c3C)c2C)c1,-1%,-4%,-4%,-8%,-17%,-19%
O=C(CN1CCOCC1)Nc1ccc(-c2nc3ccccc3[nH]2)cc1,-9%,?,?,?,25%,13µM*
NC(=O)c1c(NC(=O)c2ccccc2)sc2c1CCC2,.,3.2µM*,5.8µM*,2µM*,.,4.8µM*
CCC(=O)Nc1ccc(N2CCCCC2)cc1,-3%,28%,25%,23%,-10%,?
CN(C)c1ccc(/C=N/NC(=S)NCc2ccco2)cc1,0%,-2%,7%,10%,-3%,?
